Assay results published in PubChem BioAssay AID463173 (ICCB-Longwood Screening Facility, Harvard Medical School, 2010).
Hit rate of the full screen: of about 52,000 compounds, about 4,300 (8.3%) were called active. Only a selection was taken, and actives are over-represented in it overall. A number with no mark means an inactive call. Cut-off read from the data, not from the text of the source: active = survival mostly below about 52% (no sharp cut-off); inactive = mostly above about 56%.

test system: DeltatarO mutant; test: S. aureus survival, RN4220 and DeltatarO strains – OD600, teichoic acid synthesis inhibitors, primary screen (AID 463173); details: S. aureus RN4220 wild type/DeltatarO growth, OD600, 18 h, active compounds read low, screened at 18.75 µg/mL (by protocol)

SMILES | survival
CCS(=O)(=O)c1cccc(C(=O)N2CCN(c3nc4c(C)ccc(Cl)c4s3)CC2)c1 | 78%
CCn1c(C(=O)NCCc2ccc(OC)c(OC)c2)cc2sc(Cl)cc21 | 32% (active)
CCC1CCCCN1CCCNC(=O)c1ccc2c(c1)sc1nc(-c3ccc(F)cc3)cn12 (stereo unspecified) | 14% (active)
CNC(=O)Cc1nc2ccccc2[nH]1 | 87%
COc1ccc(NC(=S)N(Cc2ccco2)Cc2cc3cc(C)c(C)cc3[nH]c2=O)cc1 | 38% (active)
COc1ccc(CN(Cc2ccco2)c2cnc(S(C)(=O)=O)nc2C(=O)Nc2ccc(C)c(Cl)c2)cc1 | 47%
CCOc1ccc(C(=O)/C=C/c2cn(CC(O)CN3CCc4ccccc43)c3ccccc23)cc1 (stereo unspecified) | 56%
O=C(CCSCCc1ccccn1)Nc1ccc(Cl)cc1 | 47% (active)
Cc1ccc(-c2ccc(CCC(=O)O)n2-c2ccc(C(N)=O)cc2)cc1 | 60%
Cn1nc(-c2ccccc2F)c2cc(C(=O)NCCc3ccc(Cl)cc3)sc21 | 76%
O=C(Nc1cc(C(F)(F)F)ccc1Cl)c1ccc2c(c1)CCN2S(=O)(=O)c1ccccc1 | 48%
CCOc1ccc(NC(=O)Cn2c(=O)oc3cc(S(=O)(=O)N4CCCCCC4)ccc32)cc1 | 75%
O=C(CC1CCCCC1)N1CCN(c2ccccc2)CC1 | 82%
Cn1c(=O)c2c(nc(N3CCOCC3)n2Cc2cccc(Br)c2)n(C)c1=O | 80%
CCOc1ccc(C(CC(=O)Nc2cc(C)c(Cl)cc2OC)N2Cc3ccccc3C2=O)cc1OC (stereo unspecified) | 70%
CCC(C(=O)Nc1ccc(C(=O)OC)cc1)n1nc(-c2ccc(C)c(C)c2)ccc1=O (stereo unspecified) | 86%
COc1cccc(-n2nnc3c(sc4nc(C)cc(C)c43)c2=O)c1 | 91%
Cc1ccc(N2CC(NC(=O)/C=C\c3ccc4c(c3)OCO4)CC2=O)cc1 (stereo unspecified) | 91%
O=C(c1ccccc1)N1CCc2cc(CNS(=O)(=O)c3ccccc3Cl)ccc21 | 78%
CCCCCOc1ccc(Cn2c(=O)oc3ccc(C)cc32)cc1OC | 4% (active)
Cc1cc(F)ccc1S(=O)(=O)Nc1cc2c(C(=O)O)c(C)oc2c2ccccc12 | 39% (active)
Cc1ccc(NC(=O)CN2C(=O)CCn3nc(-c4cccn4C)cc32)c(Cl)c1 | 115%
COc1ccc(NC(=O)Cn2c(=O)c3cccn3c3ccccc32)cc1 | 49%
Cc1ccc(NC(=O)CSc2nc(-c3ccco3)cc(C(F)(F)F)n2)cc1C | 33% (active)

SMILES | survival
COC(=O)c1ccc(NS(=O)(=O)c2ccc3c(c2)n(C)c(=O)c(=O)n3C)cc1 | 79%
COc1ccc(NC(=O)c2c(NCc3ccc(C)o3)sc3c2CCC(C)C3)c(OC)c1 (stereo unspecified) | 82%
COc1ccc(CCNc2nc(SCc3cccc(Cl)c3)nc3ccccc23)cc1OC | 94%
O=C(c1ccc2c(c1)N(Cc1ccc(F)cc1)C(=O)c1ccccc1S2(=O)=O)N1CCC(Cc2ccccc2)CC1 | 72%
Cc1oc2ccc(O)c(CN(C)Cc3ccccc3)c2c1C(=O)Nc1cccc(Cl)c1C | 11% (active)
COc1ccc(S(=O)(=O)c2cc3cc(OC)ccc3oc2=O)cc1 | 99%
CCOc1ccc(N(CC)S(=O)(=O)N2CCCC(C(=O)Nc3ccc(NC(C)=O)cc3)C2)cc1 (stereo unspecified) | 84%
CCOC(=O)C1CCN(C(=O)c2c(C)nn(-c3ccc(F)cc3)c2-n2cccc2)CC1 | 66%
COc1ccc(NC(=O)c2ccc3c(c2)sc2nc(-c4ccc(OC)cc4)cn23)cc1 | 61%
COc1ccc(C(=O)CC2(O)C(=O)N(Cc3ccccc3)c3ccc(Br)cc32)cc1 (stereo unspecified) | 50%
O=c1c(=O)n(Cc2c(F)cccc2Cl)ccn1Cc1ccccc1 | 82%
Cc1nc2c(C(=O)NCCc3ccccc3)cnn2c(C)c1Cc1c(F)cccc1Cl | 79%
Cc1cccc(C(=O)NCC(=O)OCc2cc(=O)n3nc(CC(C)C)sc3n2)c1 | 105%
Cc1oc2c(cc(NS(=O)(=O)c3ccc(C(C)C)cc3)c3ccccc32)c1C(=O)OCc1ccccc1 | 81%
COc1ccc(CC(=O)N(Cc2nc(-c3ccc(C)cc3)no2)C(C)C)cc1 | 31% (active)
CCOC(=O)c1ccccc1NC(=O)N1CCC(CN2CCCCC2)CC1 | 83%
Cc1ccc(-c2nn(CC(=O)Nc3cccc(C(F)(F)F)c3)c(=O)c3ccccc23)cc1 | 31% (active)
O=S1(=O)c2cccc3cccc(c23)N1Cc1ccccc1F | 81%
Cc1nn(CC(=O)NCc2ccc(N(C)C)cc2)c(=O)c2nn(-c3ccccc3)c(C)c12 | 83%
CC(C)C1C(=O)Nc2ccc(S(=O)(=O)NCc3ccc(Cl)cc3)cc21 (stereo unspecified) | 52% (active)
CC(C(=O)Nc1ccccc1)n1nnc2sc3c(c2c1=O)CCCC3 (stereo unspecified) | 61%
CCCSc1ncc(Cl)c(C(=O)NCc2ccc(OC)cc2)n1 | 52%
CC(C)Oc1ccc(C(=O)N2CCC(c3nc4ccccc4s3)CC2)cc1 | 49%
Cc1ccc(CNC(=O)c2ccc3c(c2)c(C)c(C)n3Cc2ccc(Cl)cc2)o1 | 75%

SMILES | survival
COc1ccccc1CNC(=O)Cn1nc(C)c2nn(-c3ccc(Cl)cc3)c(C)c2c1=O | 63%
O=C(Cn1ncc2c3ccccc3n(Cc3ccccc3)c2c1=O)NCc1ccccc1 | 93%
COc1ccc(NC(=O)c2c(N)c(C(=O)c3ccc(C)cc3)n3ccccc23)cc1OC | 82%
CC(=O)N1CCCc2cc(S(=O)(=O)N3CCC(C(=O)Nc4cccc(Cl)c4C)CC3)ccc21 | 74%
CCS(=O)(=O)N1CC(=O)N(c2ccc(Cl)cc2)C(C)(C(=O)NC2CCCCC2)C1 (stereo unspecified) | 96%
CCOc1cccc(CC(=O)NCc2ccc3c(c2)CCN3C(=O)c2cccc(C)c2)c1OCC | 54%
CCOC(=O)c1c(SCC(=O)Nc2nc3ccccc3s2)nc(=O)[nH]c1C | 6% (active)
O=C(CSc1cn(CC(=O)N2CCCCC2)c2ccccc12)NCc1ccccc1Cl | 74%
Cc1ccc(C)c(S(=O)(=O)c2nnn3c2nc(NC2CCCCC2)c2sccc23)c1 | 40%
CCOC(=O)c1c(C)[nH]c(C)c1S(=O)(=O)N1CCCC(C(=O)NCc2cccc(C)c2)C1 (stereo unspecified) | 88%
Clc1ccc(OCc2nc(-c3ccc(-n4cccc4)cc3)no2)cc1 | 163%
CCn1c(=O)cc(OCC(=O)NCc2ccccc2OC)c2ccccc21 | 60%
Clc1cccc(CSc2nnc(C3CCNCC3)o2)c1 | 104%
CC(C)(C)C(=O)CNS(=O)(=O)c1ccc(S(=O)(=O)NC2CCCCC2)cc1 | 79%
Cc1ccn2c(Nc3ccc4c(c3)OCCO4)c(-c3ccc(Cl)s3)nc2c1 | 102%
Cc1cc2n(n1)C(c1ccccc1)Nc1ccccc1-2 (stereo unspecified) | 93%
CCCCCn1c(-c2cccc(C)c2)nc2ccccc21 | -2% (active)
Cn1cnc(S(=O)(=O)N2CCCC(C(=O)Nc3ccc(OC(F)(F)F)cc3)C2)c1 (stereo unspecified) | 25% (active)
O=C(Nc1ccc2oc(-c3cccnc3)nc2c1)c1cccc(Br)c1 | 62%
CC(C)CCNC(=O)c1cn(C)c2ccc(S(=O)(=O)N3CCCC3)cc2c1=O | 138%
COc1ccc2c(c1)CCc1c(C(=O)Nc3c(C)nn(Cc4ccc(Cl)c(Cl)c4)c3C)noc1-2 | 153%
CCOCCCNC(=O)c1c[nH]c2ccc(S(=O)(=O)Nc3cccc(Cl)c3C)cc2c1=O | 93%
COc1cc(C(CC(=O)Nc2cc(C)ccn2)N2Cc3ccccc3C2=O)cc(OC)c1OC (stereo unspecified) | 76%
CCOc1cccc2c1N[C@@H](c1ccc(C(=O)O)cc1)[C@H]1CC=C[C@@H]21 | 68%

SMILES | survival
COc1ccc(NC(=O)Cn2ccn(-c3ccc(C)c(C)c3)c(=O)c2=O)cc1Cl | 72%
CCOC(=O)c1c(C)[nH]c(C)c1S(=O)(=O)N(C)CC(=O)Nc1cc(Cl)ccc1C | 94%
O=C(NC1CCCC1)C(c1ccccc1)N(C(=O)c1ccco1)C1CCCC1 (stereo unspecified) | 79%
COc1ccc(CC(=O)N2CCc3cc(OC)c(OC)cc3C2COc2ccc(F)cc2)cc1 (stereo unspecified) | 67%
CC1CCC(NC(=O)c2ccc(CSc3nc4ccncc4n3Cc3ccc(F)cc3)cc2)CC1 (stereo unspecified) | 59%
O=C(Nc1nnc(S(=O)(=O)Nc2ccccc2)s1)C1CCCCC1 | 31% (active)
CCN(CC)S(=O)(=O)c1cc(-c2ccc(=O)n(C(C)C(=O)Nc3cccc(C#N)c3)n2)ccc1C (stereo unspecified) | 56%
O=C(NC1CCCC1)c1ccc(CSc2nc3cccnc3n2Cc2ccc(F)cc2)cc1 | 63%
CC(C)n1c(N2CCN(Cc3ccc(Cl)cc3)CC2)nc2ccccc21 | 83%
NC(=O)c1cc2ccc(O)cc2oc1=O | 74%
COc1cccc(C2C3CN(C(C)=O)CC=C3C(C#N)=C(N)C2(C#N)C#N)c1 (stereo unspecified) | 93%
CCN(CC)Cc1c(NC(=O)c2ccc(OC)cc2)sc2c1CCCC2 | 71%
CC(=O)N1c2ccccc2C(C)(c2ccc(C)cc2)CC1(C)C (stereo unspecified) | -4% (active)
CCOC(=O)C(Cc1c[nH]c2ccccc12)NC(=O)COc1ccc(CC)cc1 (stereo unspecified) | 33% (active)
Cc1ccc(C(Nc2ccccn2)c2ccc3cccnc3c2O)cc1 (stereo unspecified) | 1% (active)
CCOC(=O)c1c(C)[nH]c(C)c1S(=O)(=O)N(C)CC(=O)Nc1ccc(C)cc1Br | 72%
Cc1ccccc1CSc1nc2ccsc2c(=O)n1CCC(C)C | 68%
CC1(c2ccccc2)CC(C)(C)N(C(=O)c2ccccc2Cl)c2ccccc21 (stereo unspecified) | -4% (active)
CCN(CC)CC(C)CNC(=O)c1cc(-c2ccc(Br)s2)nc2ccccc12 (stereo unspecified) | 31% (active)
CCc1ccc(CN(C(=O)c2cc(=O)c3ccc(C)cc3o2)C2CCS(=O)(=O)C2)cc1 (stereo unspecified) | 107%
CN(C)CCNC(=O)Cn1nc(N2CCN(c3ccccc3)CC2)ccc1=O | 86%
Cc1ccc(C)c(N2CCN(CCCNC(=O)c3ccc4nc(N5CCC(C)CC5)sc4c3)CC2)c1 | 4% (active)
O=C(Cn1cc(SCc2ccccc2F)c2ccccc21)N1CCCCCC1 | 73%
CCc1ccc(S(=O)(=O)Nc2ccc(-c3ccc(N4CCCCCC4)nn3)cc2)cc1 | 95%
